# The whole screen tested about 320,000 compounds, of which about 9,100 (2.8%) were called active. Entries that show only a call come without a potency. Inconclusive results (about 3%) are left out. Calls come from the whole dose curve; as a rule, active = well fitted activation curve with a large enough effect; inconclusive = small, poorly fitted or top-dose-only effect; inactive = no such curve, though single readings can be large or run the other way. For the sample, actives were picked, then their nearest neighbours and some compounds at random.
# Experiment: qHTS Assay for Rab9 Promoter Activators; note: nearly all actives have a fitted effect of over 60% in size
# Conditions: Huh7 Rab9 promoter-luciferase reporter, luminescence, 24 h; series mostly up to 9.22 µM
# Procedure, shortened: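 Stable Rab9-luc Huh7, 1500 cells/well, 2 h settle; cmpd in DMSO, 24 h, 37 °C/5% CO2; luciferase reagent 10 min RT; luminescence.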
# Potency is the fitted concentration of half-maximal effect.
Structure (SMILES),Potency,"activation, negative = inhibition"
COc1ccc(C(=O)NCC2CCCCC2)cc1S(=O)(=O)N1CCCC1,inactive,
CC(C)CNC(=O)CC(NCC(C)C)C(=O)O (stereo not given),inactive,
COc1ccc(-c2noc(-c3cccc(OC)c3OC)n2)cc1OC,2.24 µM (active),
Cc1cc(C(=O)Nc2ccc(C)c(S(=O)(=O)N3CCOCC3)c2)c2ccccc2n1,inactive,
O=C1OC2(CCCCC2)CC2=C1C1O[C@](c3ccsc3)(Cc3ccccc31)O2,,1.46% [at 1.84 µM] (inactive)
Cc1ccc(S(=O)(=O)Nc2nc(C)cc(N/N=C/c3ccc(O)cc3)n2)cc1,inactive,
COc1ccc(-c2nc(-c3ccccc3)no2)c(OC)c1,3.98 µM (active),
CSc1ccccc1-c1nnc(-c2ccc(Cl)cc2)o1,3.98 µM (active),
CCC(=O)NC(=Nc1nc2ccccc2s1)NC(=O)CC,3.55 µM (active),
Cc1ccc(Cl)cc1NC(=O)c1ccccn1,inactive,
COC(=O)[C@@H]1CCCN1C(=O)c1cc(COc2cccc3cccnc23)on1,inactive,
Cc1cc(C)c(C#N)c(SCC(=O)N(CC(C)C)C2CCS(=O)(=O)C2)n1 (stereo not given),inactive,
O=C(Nc1ccc(Cl)cc1)Nc1nnc(/C=C/c2ccccc2)s1,inactive,
Cc1ccccc1N/N=C/c1ccc(N2CCOCC2)cc1,2 µM (active),
Brc1ccc2nc(N3CCCC3)sc2c1,1.41 µM (active),
CCOc1ccc(C(=O)Nc2ccncc2)cc1,inactive,
C/C(=N\NC(=O)c1ccccc1F)c1ccccn1,0.316 µM (active),
CN1CCN(c2ccc(NC(=O)c3ccc4c(c3)OCCO4)cc2Cl)CC1,2 µM (active),
CCC1(C)NC(=O)N(CC(=O)N2CCN(c3cccc(Cl)c3)CC2)C1=O (stereo not given),inactive,
Nc1cccc(CCc2nc3ccccc3[nH]2)c1,inactive,
COc1ccc(S(=O)(=O)N2CCC(C(=O)OCC(=O)c3ccccc3)CC2)cc1[N+](=O)[O-],inactive,
COc1ccccc1OCCNC(=O)CCNC(=O)c1ccccc1Cl,inactive,
COc1ccc2oc(=O)c(C(=O)N3CCCC3)cc2c1,inactive,
O=C(COc1nc2ccccc2nc1N1CCOCC1)NCC(F)(F)F,inactive,
CC(=O)c1c(C)[nH]c(C(=O)COc2ccc3c(C)cc(=O)oc3c2)c1C,inactive,
CCOc1ccccc1/C=N/Nc1nc2ccccc2o1,inactive,
Cn1c(COc2ccc(Cl)cc2)nc2ccccc2c1=O,inactive,

Structure (SMILES),Potency,"activation, negative = inhibition"
CCOc1ccc(NC(=O)CN(C)C(=O)CSc2ccccc2)cc1OCC,inactive,
O=C(Nc1nnc(CCN2CCCCC2)s1)c1cccc(Cl)c1,inactive,
Cc1ccccc1OCCC(=O)OCC(=O)NCCc1ccc(S(N)(=O)=O)cc1,inactive,
COc1ccccc1NC(=O)COC(=O)COc1ccccc1F,inactive,
COc1ccc(-c2noc(CCCC(=O)NC3CCCC3)n2)cc1OC,inactive,
O=C(CNC(=O)c1ccccc1Br)NNC(=O)c1cccs1,inactive,
Cc1cccc(C(=O)OCC(=O)Nc2ccc(F)cc2)c1,inactive,
CN(C)S(=O)(=O)c1ccc2oc(SCC(=O)Nc3ccccc3F)nc2c1,1.41 µM (active),
Cc1c(C(C)CCCO)oc(=O)c2c1Oc1c(C)c(C(C)C[C@@H](C)O)oc(=O)c1C2 (stereo not given in full),inactive,
COc1ccc(N2CCN(C(=O)c3ccc4c(Cl)c5c(nc4c3)CCCC5)CC2)cc1,inactive,
Cc1ccc(C(=O)OCC(=O)NCc2cc(C)c(O)c(C)c2)cc1S(=O)(=O)N1CCCCC1,inactive,
CC(C)CN(C(=O)c1cccc(S(=O)(=O)N2CCCCC2)c1)C1CCS(=O)(=O)C1 (stereo not given),inactive,
O=C(CSCc1ccccc1)N1CCc2ccccc21,1.78 µM (active),
Cc1nc2ccc(NC(=O)C3CCCCC3)cc2s1,inactive,
CC(=O)c1ccccc1NC(=O)C1CC(=O)N(c2ccc3c(c2)OCCO3)C1 (stereo not given),inactive,
Cc1csc(NC(=O)CSc2nc(=O)n(CCCN(C)C)c3c2CCC3)n1,inactive,
O=C(CSc1nnc(Nc2ccccc2F)s1)NC1CCCC1,inactive,
CC(C)CN(C(=O)CSc1nncn1C)C1CCS(=O)(=O)C1 (stereo not given),inactive,
O=C(NCCc1ccc(C(F)(F)F)cc1)c1ccc2c(c1)OCO2,inactive,
O=C(N/N=C/c1ccc2c(c1)OCO2)C(=O)N1CCCC1,2.82 µM (active),
CS(=O)(=O)c1ccc2nc(NC(=O)C3CCCCC3)sc2c1,inactive,
CC1CCN(c2c(NCc3ccc(C(=O)NCc4ccccc4)cc3)c(=O)c2=O)CC1,inactive,
O=C(CCNC(=O)c1ccc(Br)cc1)NCC(c1ccco1)N1CCCCC1 (stereo not given),inactive,
c1c2c(cc3sc(N4CCCCC4)nc13)OCCO2,0.355 µM (active),
CS(=O)(=O)c1sc2nc(-c3ccccc3)cc(-c3ccccc3)c2c1N,inactive,
Cc1cccc(C)c1NC(=O)CNC(=O)C1CCCC1,inactive,
Cc1ccc(C(=O)OCc2nc(N)nc(Nc3ccccc3C)n2)cc1,inactive,

Structure (SMILES),Potency,"activation, negative = inhibition"
COc1ccc(NS(=O)(=O)c2ccc(C)c(C(=O)NCC(c3cccs3)N3CCOCC3)c2)cc1 (stereo not given),inactive,
COc1ccc(NC(=O)COC(=O)c2n[nH]c3ccccc23)c(OC)c1,inactive,
O=C(N[C@@H](Cc1c[nH]c2ccccc12)C(=O)O)OCC1c2ccccc2-c2ccccc21,inactive,
O=C(CSc1nc2[nH]c(=O)[nH]c(=O)c2s1)Nc1cccc(F)c1,inactive,
O=C(COc1ccccc1O)NC1CCCC1,inactive,
COc1ccccc1N1CCN(C(=O)C2Cc3ccccc3CN2C(=O)c2ccco2)CC1 (stereo not given),inactive,
COc1ccc(C(=O)Cc2cnn(-c3ccccc3)c2)c(O)c1,3.16 µM (active),
O=C(Cn1cc(C(=O)c2cccs2)c2ccccc21)NCc1cccs1,inactive,
Cc1ccc(S(=O)(=O)N2CCOCC2)cc1NC(=O)COC(=O)c1cnccn1,inactive,
COc1ccc(-c2noc(-c3ccc(C)cc3)n2)cc1,2 µM (active),
CC(NC(=O)c1cccc(S(=O)(=O)N2CCc3ccccc3C2)c1)c1ccco1 (stereo not given),inactive,
COc1ccccc1OCC(=O)OCn1c(SC)nnc(C)c1=O,inactive,
O=C(N/N=C/c1cccc(Br)c1)c1ccc(N2CCCC2=O)cc1,inactive,
Cc1nc2cc(NC(=O)NC3CC3)ccc2n1C,inactive,
CC1CCCC(NC(=O)c2cc(S(=O)(=O)N3CCCCC3)ccc2Cl)C1C (stereo not given),inactive,
COc1ccc(Nc2nc(-c3ccccc3)cs2)cc1,2.51 µM (active),
COc1cc2ccccc2cc1C(=O)Nc1ccccc1C,inactive,
O=C(CSc1nc2ccccc2[nH]1)Nc1nc(-c2ccccc2)c(-c2ccccc2)o1,inactive,
COc1ccc(-c2[nH]nc(-c3ccccc3)c2-c2nc3ccccc3[nH]2)cc1,inactive,
CC(=O)c1sc(N)nc1C,inactive,
CNS(=O)(=O)c1ccc(C(=O)NCC(=O)NCCc2ccc3c(c2)OCCO3)cc1,inactive,
COC(=O)c1ccc(N2CCOCC2)c(NC(=O)c2ccc3c(c2)OCCO3)c1,inactive,
COC(=O)CSc1nc2ccccc2c(=O)n1Cc1ccccc1,inactive,
CCCCCCCCC(=O)NCCOc1ccccc1,inactive,
O=C(Nc1ccc(Br)cn1)C1CCN(S(=O)(=O)c2cccs2)CC1,inactive,
COc1ccc(-c2csc(Nc3ccccn3)n2)cc1,0.282 µM (active),
COc1ccc(-c2noc(CSc3ccc(C)cc3)n2)cc1,inactive,

Structure (SMILES),Potency,"activation, negative = inhibition"
O=C(CCc1ccccc1F)N1CCN(c2ccccc2)CC1,inactive,
COc1cccc(C2=CC(=O)C[C@H](c3ccc(OC)c(OC)c3)C2)c1,inactive,
C/C(=N\Nc1nc2ccccc2[nH]1)c1cccs1,1 µM (active),
O=C(O)c1ccccc1C(=O)Nc1nc(-c2ccccc2)cs1,inactive,
COc1ccc(-c2noc(CNC(=O)C(C)Oc3ccccc3)n2)cc1 (stereo not given),inactive,
Cc1ccc(CNC(=O)CC(NC(=O)c2ccccc2)c2ccccc2)cc1 (stereo not given),inactive,
CN(C)c1nc(=Nc2cccc(Cl)c2)ss1,inactive,
O=C(COC(=O)Cn1[nH]c(=O)c2ccccc2c1=O)Nc1ncc(Cl)cc1Cl,inactive,
CCc1cc(C(=O)Nc2nnc(C3CC3)s2)sc1C,inactive,
CC1CCCN(c2ccc(C(=O)NCCc3ccccc3)cn2)C1 (stereo not given),2.51 µM (active),
O=C(CSc1nnc(-c2ccco2)n1CC1CCCO1)c1ccccc1 (stereo not given),inactive,
Cc1c(NC(=O)CSCc2ccccc2)cccc1C(=O)O,inactive,
COc1cccc(/C=C2\C=C(c3ccc(C)cc3)OC2=O)c1OC(C)=O,inactive,
Cc1cccc(-c2noc(-c3ccc(F)cc3)n2)c1,0.224 µM (active),
O=C(NCCc1ccc(F)cc1)c1ccc(S(=O)(=O)N2CCCCC2)cc1,inactive,
CCOC(OCC)c1ccc(/C=C\c2nccc(N)n2)cc1,1.78 µM (active),
COCCCNC(=O)COc1cc(C)c(Cl)c(C)c1,inactive,
c1ccc(CN=C2Nc3ccccc3CS2)nc1,0.891 µM (active),
O=C(Nc1ncccc1O)c1ccc(S(=O)(=O)N2CCCC2)cc1,inactive,
Cc1cc(Cl)ccc1OCc1nc(-c2ccncc2)no1,2.82 µM (active),
C=CCn1c(CCNC(=O)c2cccs2)n[nH]c1=S,inactive,
O=C(Nc1cccc(S(=O)(=O)N2CCCCC2)c1)c1ccc2c(c1)OCO2,inactive,
CCOc1ccc(C(=O)NCC(=O)N2CCN(c3ccc(C(F)(F)F)cn3)CC2)cc1,inactive,
CC(C)c1ccc(Nc2ncccc2C#N)cc1,3.55 µM (active),

# — PubChem BioAssay AID485297 (National Center for Advancing Translational Sciences (NCATS), 2010)
